From PubChem
Marburg entry inh = inhibitors of Marburg virus binding or cell entry; Marburg virus pseudotyped entry inhibition, cell reporter; Potency, µM (top dose mostly 37.8 µM), inactives show at the highest dose activity change, negative = inhibition, actives largely listed as inhibitors; 300,000 compounds, 1.8% hits; AID 540276; calls by dose curve; tested in HEK293 cells
FMDV antiviral = antivirals against foot and mouth disease virus; FMDV antiviral cell-based qHTS; Potency, µM (titrated, usually from 57.9 µM), inactives show at the highest dose activity change, negative = inhibition, hits mostly inhibitors; 410,000 compounds, 1.2% hits; AID 1159524; calls by dose curve; tested in HEK293T cells; also: read-out not given here; nearly all actives have a fitted effect of over 45% in size
Sm TGR inh = S. mansoni TGR enzyme inhibition. Q962Y6. purified TGR, DTNB reduction, TNB absorbance 405 nm. Potency, µM (highest dose often 114 µM), for the others: at the top dose activity change, negative = inhibition, usual class: inhibitors. 360,000 compounds, 3% hits; also: nearly all actives have a fitted effect of over 60% in size
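First, TGR (20 nM dispensed) and NADPH were mixed with compound. Second, a 15 min room-temperature incubation followed. Third, further NADPH and then DTNB were added to start the reaction. Finally, TNB absorbance was monitored kinetically.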
HCV inhibitor = HCV inhibition; Huh7.5.1 HCVcc-Cre infection, luciferase reporter, 44 h; Potency, µM (series often up to 41.8 µM), without a hit: at the top dose activity change, negative = inhibition, most hits filed as inhibitors; 340,000 compounds, 3.4% hits
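Luciferase read-out (15 sec integration) after a 15 min room-temperature substrate step quantifies HCVcc-Cre infection. Cells, 1,000 per well, had compound added 4 h post-plating, then virus at ~0.5 moi, and were cultured 44 h.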
RE007 growth inh = less growth of the S. pombe RE007 Vpr strain. S. pombe RE007 Vpr strain, BacTiter-Glo ATP luminescence, 24 h. Potency, µM (top dose mostly 92.2 µM), inactives show top-dose activity change, negative = less growth, hits mostly inhibitors. 360,000 compounds, 0.21% hits; active = well fitted falling curve with a large enough effect; inconclusive = small, poorly fitted or top-dose-only effect; inactive = no such curve, though single readings can be large or run the other way; also: nearly all actives have a fitted effect of over 50% in size
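Fission yeast RE007 carrying one integrated HIV-1 vpr copy, seeded at OD 0.01 in PMG+AL medium with 23 nL pinned compound. Grown 24 h at 30 degrees; viability read by BacTiter-Glo luminescence after 5 min.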
LASV entry inh = Lassa virus entry inhibition | Potency, µM (titrated, usually from 37.9 µM), for inactives: at the top dose activity change, negative = inhibition, most hits filed as inhibitors | 300,000 compounds, 1.2% hits | Lassa virus pseudotype entry inhibition, cell reporter | AID 540256; calls by dose curve; tested in HEK293 cells; also: nearly all actives have a fitted effect of over 50% in size
The depositor's hits bear a star; [ ] = dose if it differs, or a comment. Most compounds without a hit are left out; they make up all but 7.2% or so of the library. Unless noted, calls follow the shape of the dose curve; as a rule, active = well fitted curve in the direction sought with a large enough effect; inconclusive = small, poorly fitted or top-dose-only effect, or another doubt; inactive = no such curve, though single readings can be large; an effect the other way counts as inactive or inconclusive. % is scaled to controls: 0 for no effect and ±100 for the full control effect; potency is read from the fitted curve at half-maximal effect.

Screening Cc1cc(C(=O)CSc2nnc(-c3ccc4c(c3)OCO4)o2)c(C)n1-c1ccc(F)cc1 returned Marburg entry inh 11%, FMDV antiviral inconclusive, Sm TGR inh inconclusive, HCV inhibitor -2%, RE007 growth inh -9% and LASV entry inh -2%.
Screening O=C(CSc1nc2ccccc2c2nc3ccccc3n12)NCc1ccco1 returned Marburg entry inh 15%, FMDV antiviral -12%, Sm TGR inh 8.9µM*, HCV inhibitor inconclusive, RE007 growth inh 0% and LASV entry inh -2%.
`Cc1ccc(NC(=O)CSc2nnc(COc3ccc(C#N)cc3)n2-c2ccccc2)cc1C` gave Marburg entry inh 7.3µM*, FMDV antiviral -3%, Sm TGR inh -11%, HCV inhibitor inconclusive, RE007 growth inh 3% and LASV entry inh inconclusive.
CC(C)NC(NC(=O)Cc1ccccc1)C(Cl)(Cl)Cl (centres undefined) was read as Marburg entry inh -9%, FMDV antiviral 0%, Sm TGR inh 9%, HCV inhibitor 9%, RE007 growth inh -21% and LASV entry inh 12%.
C#CCOCCOCCOCCNc1nc(N2CCN(C(=O)CCCCCCCCCCNC(=O)[C@@H](CCC(=O)O)n3cc(CCCCCN)nn3)CC2)nc(N2CCN(C(=O)CCCCCCCCCCNC(=O)[C@H]([C@@H](C)CC)n3cc(CCCCCN)nn3)CC2)n1 was read as FMDV antiviral -8%, Sm TGR inh -25%, HCV inhibitor inconclusive and RE007 growth inh 34%.
Oc1cccc(/C=N/c2c(-c3ccco3)nc3ccccn23)c1 was read as Marburg entry inh -3%, Sm TGR inh 35µM*, HCV inhibitor -7%, RE007 growth inh -19% and LASV entry inh -2%.
`Cc1ccc(CNC(=O)c2c(Nc3ccccc3C)sc(C(=O)c3ccc(F)cc3)c2N)cc1` gave FMDV antiviral -13%, Sm TGR inh -19% and LASV entry inh inconclusive.
Cc1ccc(C(=O)CC2(O)C(=O)N(CCc3ccccc3)c3ccc(Cl)cc32)cc1 (centres undefined) was read as Marburg entry inh -16%[46.1 µM], FMDV antiviral -23%, Sm TGR inh -15% and LASV entry inh inconclusive.
CC1=CC(=O)C=C(C)C1=NOc1ccccc1[N+](=O)[O-] was read as Marburg entry inh inconclusive, FMDV antiviral -3%, Sm TGR inh 28µM*, HCV inhibitor 22%, RE007 growth inh -11% and LASV entry inh inconclusive.
For O=[N+]([O-])c1ccc(COc2ccc(-c3[nH]ncc3-c3ccc(Cl)cc3)c(O)c2)cc1 the results were Marburg entry inh inconclusive, FMDV antiviral 32µM*, Sm TGR inh -2%, HCV inhibitor inconclusive, RE007 growth inh -18% and LASV entry inh inconclusive.
Screening O=C(COC(=O)c1nc(Cl)c(Cl)c(Cl)c1Cl)c1ccc[nH]1 returned Marburg entry inh -19%, FMDV antiviral -12%, Sm TGR inh 20µM*, HCV inhibitor inconclusive, RE007 growth inh -27% and LASV entry inh -1%.
Cc1ccc(C(=O)CSc2nnnn2C(C)C)c(C)c1 was read as Marburg entry inh 5.6µM*, FMDV antiviral 14µM*, Sm TGR inh -3%, HCV inhibitor 6%, RE007 growth inh 2% and LASV entry inh 7.1µM*.
Cc1cccc(NC(=S)N/C(=N/S(=O)(=O)c2ccccc2)c2ccccc2)c1 was read as Marburg entry inh 13%, FMDV antiviral 26%, Sm TGR inh inconclusive, HCV inhibitor inconclusive, RE007 growth inh -21% and LASV entry inh inconclusive.
Screening COC(=O)c1ccc(CN(Cc2ccc(OC)c(OC)c2)S(=O)(=O)c2cc(C(=O)Nc3cccc(C)c3)ccc2F)cc1 returned FMDV antiviral 17%, Sm TGR inh 13% and LASV entry inh 5%[46.1 µM].
Screening CCc1ccc(NC2CC(=O)N(c3ccc(OC)cc3OC)C2=O)cc1 (centres undefined) returned Marburg entry inh 22%, Sm TGR inh 35µM*, HCV inhibitor 2%, RE007 growth inh -11% and LASV entry inh 6%.
COc1ccc(CN2CCNC(=O)C2CC(=O)NCc2cc(C)n(C)n2)c(F)c1 (centres undefined) was read as Marburg entry inh 26%, FMDV antiviral -15%, Sm TGR inh 20µM*, HCV inhibitor -2%, RE007 growth inh 3% and LASV entry inh -15%.
Screening COc1ccc(C2=C[C@H](c3cccc(OC)c3)n3nnnc3N2)cc1 returned Marburg entry inh -14%[46.1 µM].
For COC(=O)c1sc(N2C(=O)c3oc4ccccc4c(=O)c3C2c2ccc(O)cc2)nc1C (centres undefined) the results were Marburg entry inh 25%[46.1 µM], FMDV antiviral -20%, Sm TGR inh -10% and LASV entry inh 3%[46.1 µM].
For CC(=O)OC1CC(OC(C)=O)[C@]2(C)C(CC(=O)[C@]3(C)C2CC[C@@]2(C)C(C(=O)O)OC(=O)C4OC423)C1(C)C (some centres undefined) the results were FMDV antiviral 6%.
Screening Cc1onc(-c2c(Cl)cccc2Cl)c1C(=O)N/N=C(\N)COc1ccc(Cl)cc1 returned Marburg entry inh inconclusive, FMDV antiviral inconclusive, Sm TGR inh 1%, HCV inhibitor 2.8µM*, RE007 growth inh -7% and LASV entry inh -2%.
